CF NFkB block – blocks PAF-induced NF-kB reporter in cystic fibrosis cells | KKLEB NF-kB-GFP reporter, GFP fluorescence overnight | inhibition, % at 5 µM | 0.86% of 360,000 active;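 active means at least 50% inhibition at 5 µM, scaled per plate between neutral and stimulator controls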;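 further: PAF is a Pseudomonas aeruginosa culture filtrate used as stimulus; plate controls were PAF-stimulated DMSO wells for no effect and unstimulated DMSO wells for full effect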
TROY signal inh – blocks TROY-dependent signaling in reporter cells; Q293 LMP1-TROYcd NF-kB luciferase reporter, 4 h; inhibition, % at 10 µM; 0.98% of 360,000 active; AID 1347056;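 active means compounds whose plate-normalised and pattern-corrected inhibition of the luciferase reporter signal at the single screening dose is 50% or more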
Peg3 promoter – inhibitors of Peg3 promoter. HeLa PEG-Prom luciferase reporter, luminescence, overnight. inhibition, % at 20 µM. 1.7% of 360,000 active;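 active means inhibition of at least 50% at 20 µM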
HIF-2a inh – HIF-2a inhibition; AID 624352; 0.72% of 360,000 active; 786-0 RCC cells HIF-2a reporter, luciferase luminescence, overnight; inhibition, % at 18.8 µM;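 active means inhibition of the luminescence signal of 40% or more relative to plate controls, in a single-dose primary screen at 18.75 µM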
TWEAK Fn14 block – inhibitors of TWEAK-Fn14 interaction signaling. 2% of 360,000 active. TWEAK-stimulated Fn14 reporter cells, luciferase luminescence, 8 h. AID 1159606. inhibition, % at 10 µM; in the data active means inhibition above about 50%
KKLEB cytotox – reduces viability of KKLEB cystic fibrosis airway cells. KKLEB CF airway cells viability, ATPlite luminescence, overnight; active compounds read low; cells stimulated with P. aeruginosa culture filtrate. activity change (cytotoxicity), % at 5 µM. 0.36% of 360,000 active;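 active means corrected activity change at or below -50% at 5 µM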
An asterisk follows results filed as active; ! = not active in a repeat. A selection: hits, their analogues and other compounds. The true share with any hit is near 3.9%.

SMILES | CF NFkB block | TROY signal inh | Peg3 promoter | HIF-2a inh | TWEAK Fn14 block | KKLEB cytotox
COc1cc(NC(=O)COc2ccc(C)c(C)c2)ccc1NC(=O)c1ccco1 | -0.2 | -10.5 | -25.8 | -16.6 | 19.1 | 14.7
COc1ccc(C(=O)NC(=S)Nc2cc3oc4ccccc4c3cc2OC)cc1 | 32.7 | -5.3 | 4.9 | -3.2 | -16.0 | -41.0
O=C(Nc1ccc2oc(-c3cccnc3)nc2c1)c1ccc([N+](=O)[O-])o1 | 89.0* | 2.6 | 107.7* | 23.8 | 21.5 | -57.6*
C=CCc1c(OC(C)=O)c2ccccc2n(C)c1=O | 12.3 | 14.4 | 12.5 | 15.1 | 54.5* | 8.3
CCC(C)Sc1cc(-c2nc3ccc(C)cn3c2NCc2ccccc2)ccc1OC (configuration not stated) | 57.5* | 24.3 | 95.9* | -120.3 | 78.2*! | -32.2
Cc1ccc(C(C)C)c(OCC(=O)c2c(O)c3ccccc3oc2=O)c1 | 9.3 | 51.2* | 13.9 | -2.3 | 14.6 | -3.5
Cc1cc(C=C2C(=O)c3ccccc3C2=O)c(C)n1-c1cccc(C(=O)O)c1 | -6.2 | -48.5 | -65.9 | -59.1 | 34.0 | -6.0
CCn1c(COc2ccc(Cl)cc2)nnc1SCc1nc2ccccc2[nH]1 | 7.4 | 30.4 | -61.4 | -116.8 | 30.3 | -21.3
COc1ccc(C(=O)Nc2nc(-c3ccc([N+](=O)[O-])cc3)c(-c3ccccc3)s2)cc1 | -1.4 | 6.0 | 15.7 | 20.8 | 56.7* | -4.5
Cc1ccccc1/C=C1\SC(=S)N(/N=C/c2cc([N+](=O)[O-])ccc2O)C1=O | -4.0 | 77.8* | 11.9 | 1.1 | 16.7 | 2.0
CCCCn1c(=O)c(-[n+]2ccccc2)c([O-])c2ccccc21 | 5.4 | 16.6 | -5.1 | -0.1 | 6.0 | 5.1
O=C(C[C@@H]1C/C=C\C[C@H](NC(=O)OCC2c3ccccc3-c3ccccc32)C(=O)OC[C@@H]2CCCN2C1=O)N[C@H](CO)Cc1ccccc1 | -7.7 | -6.5 | -6.3 | 5.3 | -12.1 | 7.8
O=c1c(Cc2ccccc2)c(O)c2cccc3c4c(n1c23)CCCC4 | -20.4 | 54.4* | 14.9 | 14.0 | -2.1 | 14.8
CC(NC(=O)c1cc(S(=O)(=O)N(C)C)ccc1N1CCCC1)C1CC2CCC1C2 (configuration not stated) | -1.9 | 4.2 | 9.3 | 20.7 | -10.6 | 6.3
CCOC(=O)c1ccc(N=c2sc(C(=O)OC)cc(=O)n2-c2ccc(C(=O)OCC)cc2)cc1 | 16.6 | 20.5 | 98.9* | 38.9 | 54.1* | -19.4
O=C(NNC(=S)NC(=O)c1sc2ccccc2c1Cl)c1ccc(Cl)cc1 | 75.5* | -32.6 | -22.5 | -95.5 | -52.3 | -65.0*
CCC(=O)Nc1nnc(/C=C/c2ccc(OC)cc2)s1 | 13.9 | -53.1 | -186.9 | -156.4 | -19.9 | -7.5
CCCCOC(=O)C1=C(C)NC(=O)NC1c1ccc(OC)cc1 (configuration not stated) | 0.2 | 7.5 | 20.2 | 22.1 | -9.2 | 8.5
O=C(O)C1OC(C(=O)O)C(C(=O)O)C1C(=O)O (configuration not stated) | -22.4 | -3.9 | -27.7 | 6.4 | 8.5 | 17.1
CC(=O)c1cccc(NC(=O)COc2cc3oc(=O)c(CC(C)O)c(C)c3cc2Cl)c1 (configuration not stated) | 46.9 | 44.7 | 8.8 | 7.2 | 59.8* | -14.8
Cc1ccc(C)c(NS(=O)(=O)c2cc(C(=O)Nc3cccc(N(C)S(C)(=O)=O)c3)ccc2C)c1 | 1.0 | 19.3 | 31.6 | 7.2 | 16.0 | 1.5
Cn1c2ccccc2c(=O)c2cc(C#CC3=CCCCC3)ccc21 | -36.4 | 60.0* | -79.6 | -82.8 | 48.1 | -2.3
COc1ccc2nc(N=Nc3ccc(O)c4ccccc34)sc2c1 | 16.0 | 18.4 | 47.9 | 3.9 | 37.9 | -18.9
CC(=O)c1cccc(NC(=O)Nc2csc3c2CCCC3)c1 | -21.6 | -13.0 | -38.6 | -56.2 | 15.7 | 3.2
CCOC(=O)C1=C[C@@H](C2CCCCC2)N(S(=O)(=O)c2ccc([N+](=O)[O-])cc2)[C@H]1c1ccccc1 | 13.0 | -9.2 | 11.8 | 0.2 | 74.7* | -12.3
Cc1ccc(OCCN2CCC2(C)C(=O)Nc2ccc3c(c2)OCO3)cc1 (configuration not stated) | -10.8 | -13.7 | -19.2 | -40.8 | -7.7 | -16.9

Screening results (PubChem BioAssay)
